# Results taken from PubChem BioAssay (NCI).
# The panel holds about 83,000 compounds, 20% with a hit somewhere; the sample as a whole holds those more often.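 Single-concentration screen, 48 h exposure, 96-well plates. Endpoint: percent growth. Below 10 = active.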 Unmarked numbers belong to inactive results. Activity calls are given as the source filed them.
# Tests used:
# Assay in all cases: NCI-60 one-dose screen, 48 h (100 = growth as untreated, 0 = no growth, -100 = all killed)
# Conditions in all cases: 10 µM unless noted
# SR leukemia = tested on: SR leukemia
# RPMI-8226 leukemia = tested on: RPMI-8226 leukemia
# OVCAR-8 ovarian = tested on: OVCAR-8 ovarian
# OVCAR-5 ovarian = tested on: OVCAR-5 ovarian
# OVCAR-4 ovarian = tested on: OVCAR-4 ovarian
# SK-OV-3 ovarian = tested on: SK-OV-3 ovarian
# IGROV1 ovarian = tested on: IGROV1 ovarian
# HS 578T breast = tested on: HS 578T breast
# NCI/ADR-RES ovarian = tested on: NCI/ADR-RES ovarian
Structure (SMILES),growth (SR leukemia),growth (RPMI-8226 leukemia),growth (OVCAR-8 ovarian),growth (OVCAR-5 ovarian),growth (OVCAR-4 ovarian),growth (SK-OV-3 ovarian),growth (IGROV1 ovarian),growth (HS 578T breast),growth (NCI/ADR-RES ovarian)
CC(=O)/C(N=Nc1ccc2oc(=O)ccc2c1)=C(\C)O,9.76% (active),12.3%,25.1%,50.8%,50%,37.1%,32.4%,63.1%,13.3%
C#C[C@]1(O)CC[C@H]2[C@@H]3CC=C4c5sc(N(C)c6ccccc6)nc5CC[C@]4(C)[C@H]3CC[C@@]21C,43.7%,2.94% (active),82%,92.5%,94%,98.7%,107%,89.8%,82.1%
O=C1c2ccccc2C23C(=C(c4cncnc4)c4ccccc42)CCCN13 (centres undefined),96.1%,103%,104%,96.5%,93.3%,118%,107%,95%,103%
O=[N+]([O-])c1ccc(NC(=S)NNC(=S)Nc2ccc(Br)cc2)cc1,79.4%,79.4%,98.6%,91.4%,98.2%,100%,71.7%,107%,84.5%
Cc1ccc(CSC2=C(Cl)CN(c3ccc(Cl)cc3)C2=O)cc1,74.1%,92.8%,105%,106%,107%,117%,115%,107%,103%
COC(=O)[C@@H](Cc1c[nH]c2ccccc12)NC(=O)CCCCOc1cc(O)c2c(=O)cc(-c3ccccc3)oc2c1,72.3%,71.8%,87.5%,104%,80%,97.7%,87.5%,80.9%,80.9%
CCOC(=O)C(=O)Nc1ccc2c(ccn2C(=O)c2cccc(F)c2)c1,96.3%,101%,93.1%,92.4%,101%,103%,103%,94.4%,100%
CNC(=O)c1cc(-n2ccc3cc(NC(=O)Nc4ccc(N5CCN(C)CC5)c(C(F)(F)F)c4)ccc32)ccn1,-32.6% (active),-11.2% (active),97.7%,90%,84.5%,105%,91.9%,67%,98%
CN1CCN(Cc2ccc(NC(=O)c3cncc(C#Cc4cnc5ccc(O[C@@H]6CCOC6)nn45)c3)cc2C(F)(F)F)CC1,-29.7% (active),-24.1% (active),-60.1% (active),-66% (active),-73.7% (active),-67.8% (active),-51.9% (active),-46.9% (active),-34.5% (active)
Cc1ccc(S(=O)(=O)c2nc(-c3ccc(F)cc3)oc2S(C)(=O)=O)cc1,8.12% (active),31.7%,86.9%,95.2%,92.1%,100%,45.2%,90.6%,92%
CCN1CCN(c2ccc(NC(=O)Nc3ccc4c(ccn4-c4ccnc(C(=O)NC)c4)c3)cc2C(F)(F)F)CC1,-2.78% (active),8.67% (active),98.4%,89%,87%,80.6%,79.3%,34.6%,86.5%
O=C(/C=C/c1cccc(C(F)(F)F)c1)Nc1cccc(C(F)(F)F)c1,68.6%,24.4%,33%,95.4%,47.7%,79.3%,53%,93%,46.4%
O=C1[C@@H]2Cc3c([nH]c4ccccc34)[C@H](c3ccc(Br)cc3)N2C(=O)CN1C1CCN(Cc2c(Cl)cccc2Cl)CC1,91.7%,79.9%,94.6%,99.4%,86.2%,86.7%,84.7%,90.1%,90.9%
O=C(/C=C/c1ccccc1Cl)Nc1ncc(Cc2cc(Cl)ccc2Cl)s1,14.3%,19.7%,36.9%,56%,53.8%,43.7%,19.4%,5.7% (active),17.9%
C/C(=N\NC(=O)/C=C/CC(=O)O)c1nnn(-c2ccc([N+](=O)[O-])cc2)c1C,95.4%,101%,101%,108%,106%,106%,103%,116%,102%
Cn1cc(-c2nn3cc(-c4ccncc4)nc3s2)c2cc(Br)ccc21,8.33% (active),15.2%,28.8%,73.8%,75.7%,87.6%,33.4%,54.3%,42.8%
Cc1ccc(Nc2nc(SC(C)C)nc(-c3ccccc3)c2C#N)cc1,102%,99%,97%,81.8%,87.3%,96.2%,91%,87.8%,92.2%
O=S1SC(c2ccccc2)=NN1c1cc(F)cc(F)c1 (centres undefined),19.3%,11.5%,35.5%,93.8%,49.3%,24.8%,53.8%,61.9%,53.4%

Structure (SMILES),growth (SR leukemia),growth (RPMI-8226 leukemia),growth (OVCAR-8 ovarian),growth (OVCAR-5 ovarian),growth (OVCAR-4 ovarian),growth (SK-OV-3 ovarian),growth (IGROV1 ovarian),growth (HS 578T breast),growth (NCI/ADR-RES ovarian)
O=c1c2cc(-c3ccc(F)cc3F)ccc2n(Nc2ccccc2)c(=O)n1-c1cccc(C(F)(F)F)c1,9.45% (active),-6.8% (active),13.3%,79.3%,30.7%,8.64% (active),17.4%,-3.07% (active),3.74% (active)
O=C1C(SCc2ccccc2)=C(Cl)CN1c1ccc(Cl)cc1,1.35% (active),88.8%,95.2%,109%,103%,117%,104%,100%,105%
O=C1Nc2cc(Cl)ccc2/C1=C\c1ccc(OCc2ccccc2)cc1,105%,107%,100%,101%,96.3%,103%,91.6%,96.7%,104%
CC(=O)N(O)CCCCCNC(=O)CCC(=O)N(O)CCCCCNC(=O)CCC(=O)N(O)CCCCCN(CCCCCCCCCC[P+](c1ccccc1)(c1ccccc1)c1ccccc1)CCCCCCCCCC[P+](c1ccccc1)(c1ccccc1)c1ccccc1,1.64% (active),-13.9% (active),10.5%,16.2%,5.75% (active),-10% (active),-63.9% (active),16.3%,73.5%
O=C1C(SCc2ccccc2)=C(Cl)CN1c1ccccc1,18.5%,83.9%,101%,97.5%,103%,126%,103%,104%,102%
Clc1ccc2[nH]cc(-c3nn4cc(-c5cccnc5)nc4s3)c2c1,109%,86.9%,103%,108%,105%,91%,87.9%,93.6%,102%
O=c1c2cc(-c3ccc(F)cc3F)ccc2n(O)c(=O)n1-c1cccc(C(F)(F)F)c1,-0.936% (active),-19.1% (active),12%,42.3%,31.7%,-14.5% (active),21.2%,-0.801% (active),3.16% (active)
NC(=O)n1c(=O)n(-c2cccc(C(F)(F)F)c2)c(=O)c2cc(-c3ccc(F)cc3F)ccc21,4.71% (active),-30.6% (active),8.4% (active),43.7%,28.4%,-12.9% (active),14.8%,-6.46% (active),2.36% (active)
CCCCCCCCCCCC(=O)NC(C)(C)C(=O)N1CCCC1C(=O)NC(C)(C)C(=O)NC(C)(C)C(=O)N1CCCC1C(=O)NC(C)(C)C(=O)NC(C)(C)C(=O)N1CCCC1C(=O)NC(C)C(=O)NCCC(=O)NC(C)C(=O)NC(C)(C)C(=O)NC(C)(C)C(=O)NC(C)(C)C(=O)NCCC(=O)NC(C)(C)C(=O)NC(C)(C)C(=O)NC(C)(C)C(=O)NC(C)C(=O)NCCC(=O)O (centres undefined),-61.5% (active),-54.4% (active),-93.4% (active),-95.4% (active),-94.5% (active),-96.9% (active),-93.8% (active),-69.8% (active),-80.9% (active)
COCCOc1ccc2ncc(C#Cc3cncc(C(=O)Nc4ccc(CN5CCN(C)CC5)c(C(F)(F)F)c4)c3)n2n1,0.746% (active),23.4%,24.4%,21.8%,43.2%,24%,9.76% (active),-13.3% (active),3.81% (active)
COc1ccc2[nH]cc(-c3nn4cc(-c5ccncc5)nc4s3)c2c1,61.5%,43.8%,52%,107%,71.1%,88.3%,41.4%,87.5%,48.9%
CN(C)CC(=O)Nc1nc(-c2cccc(NS(=O)(=O)c3cccc4c(N(C)C)cccc34)c2)cs1,74.9%,60.6%,82.6%,105%,87.1%,107%,90.7%,90.6%,76.8%
CN1CCN(Cc2ccc(NC(=O)c3cncc(C#Cc4cnc5ccc(OCCCS(C)(=O)=O)nn45)c3)cc2C(F)(F)F)CC1,3.03% (active),-3.99% (active),-20.5% (active),3.1% (active),-29.7% (active),-10.9% (active),-13.9% (active),-24.1% (active),75%
CN1CCN(Cc2ccc(/C=N/Nc3ccnc4cc(Cl)ccc34)cc2)CC1,2.66% (active),46.7%,80.1%,102%,83%,107%,69.2%,89.3%,87%
CC1(C)CC[C@]23CC[C@]4(C)[C@H](CC[C@@H]5[C@@]6(C)CC[C@H](NCO)C(C)(C)[C@@H]6CC[C@]54C)[C@H]2[C@H]1OC3,3.69% (active),19.3%,96.1%,60.4%,76.9%,105%,64.8%,90.7%,82.6%
CC(=O)c1cc(C(=O)N2c3ccccc3Sc3ccccc32)n2c1ccc1ccccc12,11%,48.3%,71.5%,86.6%,78.1%,59.8%,52.7%,55.1%,35.9%
CCOP(=O)(OCC)OC[C@]12CCC(C)(C)C[C@H]1C1=CC[C@@H]3[C@@]4(C)CC[C@H](OP(=O)(OCC)OCC)C(C)(C)[C@@H]4CC[C@@]3(C)[C@]1(C)CC2,35%,5.23% (active),60.4%,75.2%,65.9%,73.2%,68.1%,83.2%,65.8%
N#C/C(=C\c1cccc2c1OCO2)C(=O)Nc1sc2c(c1C#N)CCCC2,90.3%,101%,105%,101%,108%,98.5%,100%,102%,106%
